Test results published in the OligoGym collection.

target: HPD; assay: pooled miR-30 sensor sort-seq; sequence = guide strand; settings: shRNA

Going from TATTCCGTGTGCACCTGCGTGT to TTATAGTCCACATATTCCTGGA, the sensor-assay potency score (higher = more potent) rises from -0.504 to 0.144.

First: AACTTGTCTTGCTCTACCCAGG
Second: TGCTGCAGTAGAATGACGCGGC
The sensor-assay potency score (higher = more potent) of the first is lower: -0.858 for the first, -0.159 for the second.

Compared with TTTGGTGAAGATCTGCAGGAGG, TTTCTCGTCGTAGTCCACCAGG is lower in sensor-assay potency score (higher = more potent): -0.36 for the first, -0.901 for the second.

Work on TTTGATTACATGGCTGACCACC yielded a sensor-assay potency score (higher = more potent) of -0.613.

target: HS3ST2; assay: as above; settings: shRNA

First: TTGAGTGACAAAGTAGCTGGGC
Second: TTGCTTGAACAGACTGATGAAA
The sensor-assay potency score (higher = more potent) of the first is higher: 0.674 for the first, -0.965 for the second.

Compared with ATCGCTTATAATATCTATCATC, TTATTTCACATGGACAAGCATG is higher in sensor-assay potency score (higher = more potent): -1.47 for the first, -1.23 for the second.

First: TTGATTTGCCCAAGCATCGAGG
Second: TTCTTGGAGAGTGTCTGCGTGT
The sensor-assay potency score (higher = more potent) of the first is higher: -0.341 for the first, -0.361 for the second.

Compared with ATAATATCTATCATCATTGGAA, TTGTCCGTGATGAATCTCTTAA is lower in sensor-assay potency score (higher = more potent): -0.218 for the first, -1.07 for the second.

Compared with TAACACAGGTAAGTGCAGGAGA, TAACAGCAGAATTATGTGCTTT is higher in sensor-assay potency score (higher = more potent): -0.326 for the first, -0.0537 for the second.

For TCTTGAGTGACAAAGTAGCTGG, the sensor-assay potency score (higher = more potent) was -0.586.

target: HS3ST4; assay: as above; settings: shRNA

First: TTTGAGGCCTAGAAAATCCTGT
Second: TTTGTTGAAATAGAAATGCTTC
The sensor-assay potency score (higher = more potent) of the first is higher: 0.0519 for the first, -0.152 for the second.

Compared with TGAGCCGTGATCATCTCGCTGG, TTCTGTACCACTCCAACCCCTT is lower in sensor-assay potency score (higher = more potent): -0.131 for the first, -0.516 for the second.

Going from TTTTACTAGAACAATTCCTGGT to TTTCTTTGACAGTGTCTGCGTG, the sensor-assay potency score (higher = more potent) falls from 0.147 to -0.405.

Going from TTGACAACTATTTATCCTCTGT to TTTACTAGAACAATTCCTGGTT, the sensor-assay potency score (higher = more potent) falls from 0.841 to 0.821.

First: TAAAACATCAAGTTGAAGGGTT
Second: TTGTCACAAAGTAACTTGGAGT
The sensor-assay potency score (higher = more potent) of the first is higher: 0.47 for the first, -0.395 for the second.

Going from TTCTTTGACAGTGTCTGCGTGT to TTTGTCACAAAGTAACTTGGAG, the sensor-assay potency score (higher = more potent) falls from 0.364 to -0.0205.

target: HS6ST1; assay: as above; settings: shRNA

Going from ATGAGCATGAAGCACACCGAGC to TTGGTGAGGGACACACTCCCGG, the sensor-assay potency score (higher = more potent) rises from -1.78 to -0.875.

Compared with TAGTGTGATGCATCCACCCAGG, TTGAACGTCCGCTCGAACAGGT is higher in sensor-assay potency score (higher = more potent): -0.887 for the first, -0.0201 for the second.

Compared with TGATGTAGTAGAACTTCCTGGG, TAGCAGGTGCACTTCTTCTGGC is lower in sensor-assay potency score (higher = more potent): 0.812 for the first, -0.598 for the second.

First: TTGAGGTTGAACGTCCGCTCGA
Second: TACTTCTTCTCGTAGTGGGGGT
The sensor-assay potency score (higher = more potent) of the first is lower: -0.171 for the first, -0.105 for the second.

Going from TTTTTTTGTATGAATAACCAAA to TAGTAGAACTTCCTGGGCGTGC, the sensor-assay potency score (higher = more potent) rises from -1.12 to -0.463.
